Here are results for 31 molecules from PubChem BioAssay (Tox21).

The target of assay [1] is Cytochrome P450 2D6 (Homo sapiens) (UniProt P10635). Nature of the assay: Cytochrome P450 Family 2 Subfamily D Member 6 (CYP2D6) small molecule antagonists: luciferase reporter qHTS assay (AID 1671196). For activity change, negative = inhibition: series mostly up to about 120 µM. Note: nearly all actives have a fitted effect of over 50% in size. Note: potency is the fitted concentration of half-maximal effect. A digest of the protocol:
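Inhibition of CYP2D6 was gauged by loss of luminescence, since light produced tracks the luciferin generated from a proluciferin substrate. A 10 min room-temperature preincubation preceded 1 h NADPH-supported turnover.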
Background: In a reporter assay the amount or activity of a reporter protein is the signal.

The target of assay [2] is Cytochrome P450 2C19 (Homo sapiens) (UniProt P33261). Nature of the assay: Cytochrome P450 Family 2 Subfamily C Member 19 (CYP2C19) small molecule antagonists: luciferase reporter qHTS assay (AID 1671197). For activity change, negative = inhibition: series mostly up to about 120 µM. Note: nearly all actives have a fitted effect of over 65% in size. Note: potency is the fitted concentration of half-maximal effect. In a few lines: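 Inhibition of CYP2C19 was scored from loss of luminescence in a P450-Glo proluciferin substrate assay, NADPH-started and run 1 h at 37C, with ketoconazole as positive control.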

Assay [3] concerns the target Cytochrome P450 2C9 (Homo sapiens) (UniProt P11712). Kind of assay: Cytochrome P450 Family 2 Subfamily C Member 9 (CYP2C9) small molecule antagonists: luciferase reporter qHTS assay (AID 1671198). For activity change, negative = inhibition: series mostly up to about 120 µM. Note: nearly all actives have a fitted effect of over 50% in size. Note: potency is the fitted concentration of half-maximal effect. In a few lines:
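Enzyme-substrate mix preincubated with compound 10 min at room temperature; reaction started with NADPH regeneration solution, 1 h 37C. Luminescent luciferin product read after 20 min detection reagent.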

In assay [4] the target is Cytochrome P450 1A2 (Homo sapiens) (UniProt P05177). Kind of assay: Cytochrome P450 Family 1 Subfamily A Member 2 (CYP1A2) small molecule antagonists: luciferase reporter qHTS assay (AID 1671199). For activity change, negative = inhibition: series mostly up to about 120 µM. Note: nearly all actives have a fitted effect of over 50% in size. Note: potency is the fitted concentration of half-maximal effect. A digest of the protocol:
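Signal from luciferin formed by CYP1A2 from a proluciferin substrate is read as luminescence, expressed in relative luminescence units. Compounds sit with enzyme 10 min, NADPH-driven reaction runs 1 h, all at room temperature.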

Assay [5] deals with Voltage-gated inwardly rectifying potassium channel KCNH2 (Homo sapiens) (UniProt Q12809). Nature of the assay: Human Ether-a-go-go-Related Gene (hERG) channel small molecule antagonists: fluorescence cell-based qHTS assay (AID 1671200).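 For activity change, negative = inhibition: hERG-expressing U2OS cells given a thallium stimulus after FluxOR II dye loading; series mostly up to about 77 µM.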 Note: nearly all actives have a fitted effect of over 50% in size. Note: potency is the fitted concentration of half-maximal effect. In a few lines:
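hERG-U2OS cells plated overnight at 37 C, loaded with FluxOR II dye 1 h at RT in dark; after 10 min, thallium stimulus added. Fluorescence (480/540 nm) read kinetically for 2 min at 1 s intervals.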
A general note: The hERG channel carries a current that helps repolarise heart muscle cells.

The target of assay [6] is Cytochrome P450 3A4 (Homo sapiens) (UniProt P08684). Kind of assay: Cytochrome P450 Family 3 Subfamily A Member 4 (CYP3A4) small molecule antagonists: luciferase reporter qHTS assay (AID 1671201). A digest of the protocol:
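P450-Glo CYP3A4 luminescent assay: compounds preincubated 10 min at room temperature with enzyme and proluciferin substrate, NADPH regeneration added, 1 h room-temperature reaction, stopped with luciferin detection reagent; luminescence read after 20 min. Ketoconazole positive control.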

“And” between values parts separate entries of the source, which are not always exact repeats. Equal values may be shown once. Records with an inconclusive call do not appear. More than one record can exist for a structure, and the calls need not agree. The source made the active and inactive calls. Calls come from the whole dose curve; as a rule, active = well fitted curve in the direction sought with a large enough effect in the repeat runs; inconclusive = weak or mixed curves; inactive = no such curve, though single readings can be large; an effect the other way counts as inactive or inconclusive.
% is set by controls: 0 for no effect and ±100 for the full control effect.

Sequence of Voltage-gated inwardly rectifying potassium channel KCNH2 (Homo sapiens) (Q12809 whole entry, looked up): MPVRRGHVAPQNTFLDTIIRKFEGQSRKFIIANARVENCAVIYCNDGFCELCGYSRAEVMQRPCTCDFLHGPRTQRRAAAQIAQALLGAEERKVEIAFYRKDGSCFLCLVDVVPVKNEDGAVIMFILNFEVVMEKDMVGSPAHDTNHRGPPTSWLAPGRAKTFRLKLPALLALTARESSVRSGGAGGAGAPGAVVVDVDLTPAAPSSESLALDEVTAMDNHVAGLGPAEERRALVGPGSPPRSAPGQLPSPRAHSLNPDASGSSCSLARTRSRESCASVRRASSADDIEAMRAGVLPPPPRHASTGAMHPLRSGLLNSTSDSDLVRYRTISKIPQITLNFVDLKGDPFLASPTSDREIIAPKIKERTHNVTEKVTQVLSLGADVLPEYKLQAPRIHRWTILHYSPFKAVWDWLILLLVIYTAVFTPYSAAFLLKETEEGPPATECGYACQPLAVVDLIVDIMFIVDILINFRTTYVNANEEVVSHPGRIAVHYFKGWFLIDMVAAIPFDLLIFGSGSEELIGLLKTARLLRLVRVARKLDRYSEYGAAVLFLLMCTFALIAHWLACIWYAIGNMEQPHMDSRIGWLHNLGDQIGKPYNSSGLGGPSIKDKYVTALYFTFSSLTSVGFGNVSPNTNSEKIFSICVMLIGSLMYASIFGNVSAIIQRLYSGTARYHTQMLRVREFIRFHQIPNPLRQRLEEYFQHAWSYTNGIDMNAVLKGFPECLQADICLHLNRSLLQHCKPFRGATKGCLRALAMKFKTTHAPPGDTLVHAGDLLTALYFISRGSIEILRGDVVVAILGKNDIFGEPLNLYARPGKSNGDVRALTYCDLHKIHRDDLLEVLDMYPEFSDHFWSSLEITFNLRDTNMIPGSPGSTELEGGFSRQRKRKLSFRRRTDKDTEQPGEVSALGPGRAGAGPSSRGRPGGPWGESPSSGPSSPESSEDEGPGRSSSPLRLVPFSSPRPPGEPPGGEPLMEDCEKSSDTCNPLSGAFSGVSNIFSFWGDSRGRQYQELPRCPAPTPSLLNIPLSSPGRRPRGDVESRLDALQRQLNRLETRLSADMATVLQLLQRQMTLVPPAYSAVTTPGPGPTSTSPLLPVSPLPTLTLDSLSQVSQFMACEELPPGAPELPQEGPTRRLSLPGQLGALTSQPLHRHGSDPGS
Sequence of Cytochrome P450 3A4 (Homo sapiens) (P08684 whole entry, looked up): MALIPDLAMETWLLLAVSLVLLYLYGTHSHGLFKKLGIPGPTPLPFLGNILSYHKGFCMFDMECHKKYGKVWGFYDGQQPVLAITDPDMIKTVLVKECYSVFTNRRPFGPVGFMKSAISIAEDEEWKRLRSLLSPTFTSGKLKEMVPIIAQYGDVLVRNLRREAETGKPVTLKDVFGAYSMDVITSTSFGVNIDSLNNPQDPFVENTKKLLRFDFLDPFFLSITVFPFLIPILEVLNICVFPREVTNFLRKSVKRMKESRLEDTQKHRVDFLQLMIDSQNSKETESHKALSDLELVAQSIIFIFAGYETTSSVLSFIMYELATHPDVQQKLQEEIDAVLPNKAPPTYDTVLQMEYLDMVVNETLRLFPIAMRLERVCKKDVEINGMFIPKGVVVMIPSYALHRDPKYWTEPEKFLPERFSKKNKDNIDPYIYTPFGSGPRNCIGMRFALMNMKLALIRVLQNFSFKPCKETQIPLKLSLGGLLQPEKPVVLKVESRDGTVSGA
Sequence of Cytochrome P450 1A2 (Homo sapiens) (P05177 whole entry, looked up): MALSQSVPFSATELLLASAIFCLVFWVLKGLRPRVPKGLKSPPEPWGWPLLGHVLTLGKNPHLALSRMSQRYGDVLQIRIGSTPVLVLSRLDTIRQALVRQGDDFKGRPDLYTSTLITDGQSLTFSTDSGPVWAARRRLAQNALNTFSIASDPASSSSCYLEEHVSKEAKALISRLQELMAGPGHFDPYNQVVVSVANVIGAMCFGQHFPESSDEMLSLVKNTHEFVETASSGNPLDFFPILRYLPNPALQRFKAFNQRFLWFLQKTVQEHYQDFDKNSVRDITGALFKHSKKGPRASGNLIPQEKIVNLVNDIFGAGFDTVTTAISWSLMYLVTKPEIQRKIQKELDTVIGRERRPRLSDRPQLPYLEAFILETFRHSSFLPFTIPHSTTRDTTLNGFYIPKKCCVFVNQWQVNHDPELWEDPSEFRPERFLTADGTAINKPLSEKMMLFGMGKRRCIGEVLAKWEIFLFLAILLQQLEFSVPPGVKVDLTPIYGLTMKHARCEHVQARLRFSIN
Sequence of Cytochrome P450 2C9 (Homo sapiens) (P11712 whole entry, looked up): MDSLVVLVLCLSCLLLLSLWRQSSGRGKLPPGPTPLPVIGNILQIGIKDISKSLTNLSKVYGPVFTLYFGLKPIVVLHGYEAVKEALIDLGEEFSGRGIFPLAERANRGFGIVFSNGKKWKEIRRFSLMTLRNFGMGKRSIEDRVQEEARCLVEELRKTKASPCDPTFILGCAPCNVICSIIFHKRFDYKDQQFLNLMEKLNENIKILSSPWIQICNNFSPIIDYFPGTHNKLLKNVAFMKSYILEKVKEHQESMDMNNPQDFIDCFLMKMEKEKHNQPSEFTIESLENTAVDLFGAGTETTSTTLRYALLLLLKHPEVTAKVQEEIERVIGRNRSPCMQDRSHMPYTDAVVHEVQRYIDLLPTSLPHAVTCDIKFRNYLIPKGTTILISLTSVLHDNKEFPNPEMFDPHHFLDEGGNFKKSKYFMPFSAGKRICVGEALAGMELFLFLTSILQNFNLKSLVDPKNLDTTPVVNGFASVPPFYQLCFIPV
Sequence of Cytochrome P450 2C19 (Homo sapiens) (P33261 whole entry, looked up): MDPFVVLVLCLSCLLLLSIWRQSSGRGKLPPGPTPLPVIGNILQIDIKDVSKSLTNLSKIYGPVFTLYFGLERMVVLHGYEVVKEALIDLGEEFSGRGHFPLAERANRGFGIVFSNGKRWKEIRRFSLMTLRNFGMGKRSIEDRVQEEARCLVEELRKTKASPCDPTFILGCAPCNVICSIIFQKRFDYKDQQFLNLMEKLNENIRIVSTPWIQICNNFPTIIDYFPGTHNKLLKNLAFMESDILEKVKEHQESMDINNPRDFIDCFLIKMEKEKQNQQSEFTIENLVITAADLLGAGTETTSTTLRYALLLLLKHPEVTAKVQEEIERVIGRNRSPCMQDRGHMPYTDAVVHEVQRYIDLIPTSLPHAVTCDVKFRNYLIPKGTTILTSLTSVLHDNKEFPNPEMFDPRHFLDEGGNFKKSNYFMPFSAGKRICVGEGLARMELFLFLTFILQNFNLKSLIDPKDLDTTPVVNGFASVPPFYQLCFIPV
Sequence of Cytochrome P450 2D6 (Homo sapiens) (P10635 whole entry, looked up): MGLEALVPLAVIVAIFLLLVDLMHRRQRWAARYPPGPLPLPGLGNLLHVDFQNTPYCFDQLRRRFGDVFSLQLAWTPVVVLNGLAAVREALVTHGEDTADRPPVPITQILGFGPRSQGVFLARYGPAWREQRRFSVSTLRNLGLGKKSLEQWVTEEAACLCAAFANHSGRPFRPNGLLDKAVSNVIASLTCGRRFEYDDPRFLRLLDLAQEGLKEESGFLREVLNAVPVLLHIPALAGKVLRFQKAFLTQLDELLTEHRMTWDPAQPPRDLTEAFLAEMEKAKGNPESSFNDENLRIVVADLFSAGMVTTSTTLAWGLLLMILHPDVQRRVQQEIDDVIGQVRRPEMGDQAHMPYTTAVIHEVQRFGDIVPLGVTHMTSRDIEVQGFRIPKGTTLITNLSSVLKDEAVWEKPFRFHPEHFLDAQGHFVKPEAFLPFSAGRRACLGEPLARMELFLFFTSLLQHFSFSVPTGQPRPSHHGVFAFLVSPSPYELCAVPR

Regarding `CCC(=O)OC(C)c1ccccc1` (stereo unspecified), the Potency entry in assay [1], in assay [2], in assay [3], in assay [4], in assay [5] and in assay [6] was “inactive” each time.
For the molecule `CC(C)NCC(O)c1ccc(NS(C)(=O)=O)cc1` (stereo unspecified), the Potency is 36 µM (active) in assay [1] and 22.1 µM (active) in assay [5]. Moreover, the Potency entry in assay [2], in assay [3], in assay [4] and in assay [6] was “inactive” each time.
Consider `CN(C)CCCNCCCN(C)C`, for which the Potency in assay [1] is 20 µM (active). The Potency entry in assay [2], in assay [3], in assay [4] and in assay [5] was “inactive” in each case.
On to `C=CCOCC(CC)(CO)COCC=C`, for which the Potency entry in assay [1] and in assay [5] was “inactive” throughout. In addition, the figures for the Potency in assay [2], in assay [3] and in assay [4] were 3.99 µM (active), 25.2 µM (active) and 28.3 µM (active), respectively.
Take `CCOC(=O)[C@H](CCc1ccccc1)N[C@@H](C)C(=O)N1[C@H](C(=O)O)C[C@@H]2CCC[C@@H]21`: the Potency entry in assay [1], in assay [2], in assay [3], in assay [4] and in assay [5] was “inactive” throughout.
On to `CCOC(=O)Nc1ccc(NCc2ccc(F)cc2)nc1N`, for which the figures for the Potency in assay [1], in assay [2] and in assay [3] were 3.09 µM (active), 11 µM (active) and 6.17 µM (active), respectively. Further, in assay [4], the Potency result is “inactive”.
For the molecule `CCOC(=O)c1ccc(C)cc1`, the Potency result in assay [1], in assay [2], in assay [3], in assay [4], in assay [5] and in assay [6] was “inactive” in each case.
Consider `CCOC(=O)CCC(C)=O`, for which the Potency result in assay [1], in assay [2], in assay [3], in assay [4], in assay [5] and in assay [6] was “inactive” each time.
As for `CC(C)NC(=O)NC(C)C`, the Potency entry in assay [1], in assay [2], in assay [3], in assay [4], in assay [5] and in assay [6] was “inactive” in each case.
`Cn1cc(S(C)=O)c(=O)c2ccc(F)cc21` (stereo unspecified): the Potency entry in assay [1], in assay [2], in assay [3], in assay [4], in assay [5] and in assay [6] was “inactive” in each case.
For the molecule `CCCC(=O)O[C@]1(C(=O)CO)CC[C@H]2[C@@H]3CCC4=CC(=O)CC[C@]4(C)[C@H]3[C@@H](O)C[C@@]21C`, the Potency result in assay [1], in assay [2], in assay [3], in assay [4] and in assay [5] was “inactive” in each case.
For the molecule `CCCCCSCCCCC`, the Potency result in assay [1], in assay [2], in assay [3], in assay [4], in assay [5] and in assay [6] was “inactive” in each case.
Take `N[C@@H](C(=O)N[C@@H]1C(=O)N2C(C(=O)O)=C(Cl)CS[C@H]12)c1ccccc1`: the activity change, negative = inhibition in assay [1] is -15.8% [at 10.5 µM] (inactive); in assay [2] it was 33.2% [at 10.5 µM] (inactive); in assay [3], -2.01% [at 10.5 µM] (inactive); in assay [4] it was 7.47% [at 10.5 µM] (inactive); in assay [5], -6.12% [at 6.97 µM] (inactive); in assay [6], -15.7% [at 10.5 µM] (inactive).
In the case of `COC(=O)c1ccc(C)cc1C1=NC(C)(C(C)C)C(=O)N1` (stereo unspecified), the Potency entry in assay [1], in assay [2], in assay [3], in assay [4] and in assay [5] was “inactive” in each case.
As to `O=C[C@H](O)[C@@H](O)[C@H](O)[C@H](O)CO`, the Potency result in assay [1], in assay [2], in assay [3], in assay [4], in assay [5] and in assay [6] was “inactive” each time.
Turning to `CCCN1CCCC[C@H]1C(=O)Nc1c(C)cccc1C`, the Potency in assay [1] is 4.9 µM (active). For the same molecule, the Potency result in assay [2], in assay [3], in assay [4] and in assay [5] was “inactive” in each case.
For the molecule `CC(C)(c1ccc(O)cc1)c1ccc(O)cc1`, the Potency result in assay [1] was “inactive and 64.4 µM (active)”; in assay [3] it was 35.2 µM (active) and 28.8 µM (active); in assay [4], “inactive and 57.4 µM (active)”. Further, the Potency entry in assay [2] and in assay [5] was “inactive” each time.
As for `CC1=CC(C)C(C=O)CC1` (stereo unspecified), the Potency result in assay [1], in assay [2], in assay [3], in assay [4], in assay [5] and in assay [6] was “inactive” in each case.
Consider `Cc1sccc1Br`, for which the Potency entry in assay [1], in assay [2], in assay [3], in assay [4], in assay [5] and in assay [6] was “inactive” throughout.
On to `C=C[Si](OC(=C)C)(OC(=C)C)OC(=C)C`, for which the Potency entry in assay [1], in assay [3], in assay [4] and in assay [5] was “inactive” throughout. Also, the Potency in assay [2] is 39.9 µM (active).
As to `c1cnc(N2CCN(Cc3ccc4c(c3)OCO4)CC2)nc1`, the Potency in assay [1] was 1.23 µM (active); in assay [2] it was 3.47 µM (active); in assay [3], 15.5 µM (active); in assay [4], 4.07 µM (active). Further, the Potency entry in assay [5] is “inactive”.
As to `CC[N+](C)(C)c1cccc(O)c1`, the Potency result in assay [1], in assay [2], in assay [3], in assay [4], in assay [5] and in assay [6] was “inactive” throughout.
As to `CCOC(=O)c1cccc(N)c1`, the Potency result in assay [1], in assay [2], in assay [3], in assay [5] and in assay [6] was “inactive” each time. The Potency in assay [4] was 5.75 µM (active).
As for `C=CCS(=O)(=O)O`, the Potency entry in assay [1], in assay [2], in assay [3], in assay [4], in assay [5] and in assay [6] was “inactive” each time.
With `O=C1NC(=O)[C@@]2(CCOc3ccc(F)cc32)N1`, the Potency result in assay [1], in assay [2], in assay [3], in assay [4], in assay [5] and in assay [6] was “inactive” throughout.
`Cc1cnc(NS(=O)(=O)c2ccc(N)cc2)nc1`: the Potency entry in assay [1], in assay [2], in assay [3], in assay [4], in assay [5] and in assay [6] was “inactive” in each case.
As for `N[C@H]1CN(c2c(F)cc3c(=O)c(C(=O)O)cn(C4C[C@H]4F)c3c2Cl)CC12CC2` (stereo partly specified), the Potency result in assay [1], in assay [2], in assay [3], in assay [4] and in assay [5] was “inactive” in each case.
In the case of `CC(C)(C)NCCNC(C)(C)C`, the Potency entry in assay [1], in assay [3], in assay [4], in assay [5] and in assay [6] was “inactive” each time. Also, the Potency in assay [2] is 35.6 µM (active).
On to `COc1cc(C(=O)N2CCCCCCC2)cc(OC)c1OC`, for which the Potency result in assay [1], in assay [3], in assay [4] and in assay [5] was “inactive” in each case. Moreover, in assay [2], the Potency is 21.9 µM (active).
On to `C[C@@H]1CCN(C(=O)[C@H](CCCN=C(N)N)NS(=O)(=O)c2cccc3c2NC[C@H](C)C3)[C@@H](C(=O)O)C1`, for which the Potency entry in assay [1], in assay [2], in assay [3] and in assay [4] was “inactive” in each case.
Regarding `CCN(CC)CCNC(=O)c1cc(S(C)(=O)=O)ccc1OC`, in assay [1], the Potency is 12.3 µM (active). The Potency entry in assay [2], in assay [3], in assay [4], in assay [5] and in assay [6] was “inactive” throughout.
